Compound activity as filed in PubChem BioAssay.
Sampled rows, rich in hits. Any-hit rate of the full collection: about 7.4%.
KinaseGlo FLuc: blocks Kinase-Glo luciferase, a counter-screen artifact | Q27757 | Kinase-Glo luciferase, ATP luminescence, 8 min | Potency, µM (titrated, usually from 38.3 µM), without a hit: at the top dose activity change, negative = inhibition, most hits filed as inhibitors | AID 1379 | 200,000 compounds, 0.28% hits; further: on the % scale 0 is the no-effect control and ±100 the full control effect; nearly all actives have a fitted effect of over 60% in size
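Substrate mix (final 50 mM imidazole pH 7.2, 50 mM KCl, 7 mM MgCl2, 10 uM ATP, 0.01% Tween 20, 0.05% BSA) plus pin-tool compound, then Kinase-Glo detection mix; 8 min ambient, luminescence read.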
SMN2 splice up: SMN2 splice variant enhancement. HEK293 SMN2-luciferase splicing reporter, luminescence, 30-36 h. Potency, µM (titrated, usually from 46.1 µM), for inactives: at the highest dose activity change, positive = activation, usual class: activators. 210,000 compounds, 2.8% hits; further: % of control where 0% means no effect; nearly all actives have a fitted effect of over 55% in size
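HEK293 cells carry an SMN2 […]–luciferase reporter in which exon 7 inclusion puts luciferase in frame. Cells were plated 10-12 h before compound addition, then incubated 30-36 h at 37C. ONE-Glo luminescence was read; sodium butyrate at 4.5 mM final served as control.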
FLuc modulator: counter-screen for miR-21 project: firefly luciferase inhibitors or activators. purified FLuc, Km substrates, luminescence inhibition. Potency, µM (titrated, usually from 57.5 µM), for inactives: at the highest dose activity change, negative = inhibition, actives largely listed as inhibitors. 360,000 compounds, 6.9% hits. AID 588342;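 further: plate controls were vehicle for no effect and reference inhibitor for full effect; nearly all actives have a fitted effect of over 55% in size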
Target sequence (P08659 whole entry, looked up): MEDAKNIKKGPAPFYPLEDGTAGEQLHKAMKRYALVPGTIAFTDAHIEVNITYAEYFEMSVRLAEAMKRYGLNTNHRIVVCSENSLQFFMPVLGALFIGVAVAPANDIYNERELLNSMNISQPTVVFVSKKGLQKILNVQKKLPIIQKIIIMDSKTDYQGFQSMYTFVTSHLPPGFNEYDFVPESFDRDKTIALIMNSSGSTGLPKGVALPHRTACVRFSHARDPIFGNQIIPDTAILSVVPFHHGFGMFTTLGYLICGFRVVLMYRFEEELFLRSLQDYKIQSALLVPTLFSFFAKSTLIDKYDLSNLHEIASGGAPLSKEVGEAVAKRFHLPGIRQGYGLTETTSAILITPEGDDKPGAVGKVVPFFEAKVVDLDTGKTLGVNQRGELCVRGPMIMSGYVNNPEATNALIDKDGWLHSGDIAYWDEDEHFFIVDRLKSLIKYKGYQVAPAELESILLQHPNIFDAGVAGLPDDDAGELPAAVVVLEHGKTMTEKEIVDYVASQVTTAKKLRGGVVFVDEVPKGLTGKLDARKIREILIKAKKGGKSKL
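Purified P. pyralis luciferase (10nM final) with 10uM D-luciferin and 10uM ATP (Km levels) in 50mM Tris acetate pH 7.5, 10mM Mg acetate, 0.01% Tween-20, 0.05% BSA; qHTS 6-point titration, ~60 µM downward; luminescence read.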
ELG1 genotoxic: inducers of genotoxicity in HEK293T ELG1-luciferase cells; Potency, µM (titrated, usually from 46 µM), for inactives: at the top dose activity change, positive = activation, usual class: activators; 330,000 compounds, 1.3% hits; HEK293T ELG1-luciferase reporter, luminescence, 16 h; further: % of control where 0% means no effect; nearly all actives have a fitted effect of over 60% in size
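Quantitative HTS format in 1536-well plates. HEK293T ELG1-luciferase reporter cells receive test compound and are incubated 16 hr at 37 °C, 5% CO2; ONE-Glo added, 30 min room temperature, then luminescence read.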
Rab9 promoter act: activators of Rab9 promoter; Huh7 Rab9 promoter-luciferase reporter, luminescence, 24 h; Potency, µM (series often up to 9.22 µM), inactives show at the top dose activation, negative = inhibition, hits mostly activators; 320,000 compounds, 2.8% hits; AID 485297; further: % of control where 0% means no effect; nearly all actives have a fitted effect of over 60% in size
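Promoter activation is measured as luciferase luminescence in Huh7 cells stably transfected with a Rab9 promoter–luciferase construct, following 24 h compound exposure at 37 °C and 10 min reagent incubation at ambient temperature.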
NPC1 prom act: NPC1 promoter activation; Huh7 NPC1 promoter luciferase reporter, 24 h; Potency, µM (series often up to 9.22 µM), for the others: at the top dose activation, usual class: activators; 320,000 compounds, 2.4% hits; further: % of control where 0% means no effect; nearly all actives have a fitted effect of over 60% in size
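Stable NPC1-promoter luciferase Huh7 line; cpd (DMSO) 24 h, 37 °C, 5% CO2; Amplite luciferase reagent 10 min RT; luminescence readout. qHTS format.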
The depositor's hits bear a star; ? = inconclusive; · = no result shown; [ ] = another dose, or the depositor's remark. The call rests on the fitted dose curve; in most records, active means well fitted curve in the direction sought with a large enough effect; inconclusive means small, poorly fitted or top-dose-only effect, or another doubt; inactive means no such curve, though single readings can be large; an effect the other way counts as inactive or inconclusive. Potency means the concentration at half of the fitted maximal effect.

SMILES | KinaseGlo FLuc | SMN2 splice up | FLuc modulator | ELG1 genotoxic | Rab9 promoter act | NPC1 prom act
COc1ccc(-c2csc(N=C(N)N)n2)cc1 | 0% | 29% | 15µM* | ? | ? | ?
S=c1nc2ccccc2c2nc(-c3ccccc3)[nH]n12 | 2% | -10% | 27µM* | 9% | 17% | ?
Cn1cccc1C(=O)NCc1ccc(Cl)cc1 | · | · | 0% | 0% | 3% | 10%
CCCCc1nc2c(c3c1C[C@H](C)OC3)CN(S(=O)(=O)c1ccccc1C(=O)OC)CC2 | -9%[7.66 µM] | 2%[9.22 µM] | · | · | · | ·
Cc1cc(N=Nc2ccc(Cl)cc2)cc(CN2CCOCC2)c1O | · | · | 17µM* | -3% | 0% | -4%
Cc1cccc(C)c1Nc1nnc(SC(C)C(=O)Nc2c(C)n(C)n(-c3ccccc3)c2=O)s1 (configuration not stated) | 1% | 3% | 2% | 0% | -5% | 1%
O=C(Oc1ccc2c(c1)OCO2)c1cc2c(s1)CCC2 | -15% | 14% | 3.8µM* | 1% | -7% | 13%
COc1ccc(Sc2ccc(/C=C3\C(=O)NN(c4ccccc4)C3=O)o2)cc1 | 0% | 0% | -17% | 4% | -7% | -3%
CCCCCC(=O)Nc1ccc(N2CCN(CC)CC2)c(Cl)c1 | 0% | ? | ? | 18µM* | 28% | ?
COC(=O)c1cc(C)nc2c1c(=O)nc(SCc1ccccc1F)n2C1CC1 | · | · | -2% | · | · | ·
CC(C)(C)c1ccc(C(=O)Nc2nnc(SCC(=O)NCC3CCCO3)s2)cc1 (configuration not stated) | · | · | 0.076µM* | ? | 0.32µM* | 0.5µM*
Fc1cccc2sc(Nc3nc4cc5c(cc4s3)OCO5)nc12 | 1% | 5µM* | 4.3µM* | 7.3µM* | 3.2µM* | 4µM*
COc1ccc2nc(NC(=O)Nc3cccc4ccccc34)sc2c1 | 0% | ? | ? | 16% | ? | 22%
Nc1nc(N)c2nn(-c3ccc(C(=O)O)cc3)nc2n1 | 0%[7.66 µM] | 3%[9.22 µM] | · | · | · | ·
O=C1C2C3C=CC(CC3)C2C(=O)N1/N=C/c1ccc(O)cc1 (configuration not stated) | -5% | 2% | 15µM* | ? | 26% | ?
COc1ccccc1-c1noc(COC(=O)c2ccc(Br)o2)n1 | · | · | 1% | 5% | -3% | -4%
CCc1cccc(CC)c1NC(=O)CCS(=O)(=O)c1ccc(Br)s1 | · | -5% | 4% | · | · | ·
Cc1ccc(S(=O)(=O)Oc2ccc(/C=N/NC(=O)c3nn(C)cc3Cl)cc2)cc1 | -1% | -6% | -13% | 5% | 0% | 4%
CCOC(=O)c1ccc(NC(=O)CN2C(=O)CSC2=O)cc1 | 2% | -9% | 21µM* | 2% | 1% | -13%
COc1ccc2oc(C(=O)NCC3CCCO3)c(C)c2c1 (configuration not stated) | · | · | 13µM* | ? | 4µM* | ?
CCn1cc([N+](=O)[O-])c(C(=O)NCc2ccc3c(c2)OCO3)n1 | · | · | 3% | -1% | -1% | 2%
Cc1ccc(C(=O)NCCn2ccc3ccccc32)cc1[N+](=O)[O-] | 3% | ? | -18% | -3% | 21% | 21%
CCOC(=O)N1CCC(NC(=O)Cn2cc3c(n2)CCC(C)C3)CC1 (configuration not stated) | -1% | -6% | -2% | -5% | -4% | 3%
CC(C)(C)c1ccc(OCCSc2nc(-c3cccs3)nc3cc(=O)[nH]n23)cc1 | · | · | 15µM* | · | · | ·
COc1cc(C)ccc1OCCOc1cc(C)ccc1Cl | 0% | · | 13µM* | -2% | -4% | 4%
SMILES | KinaseGlo FLuc | SMN2 splice up | FLuc modulator | ELG1 genotoxic | Rab9 promoter act | NPC1 prom act
CC(=O)Oc1ccc(-c2nc3cc(Cl)ccc3c(=O)o2)cc1 | · | · | -11% | -3% | 6% | -4%
CCOC(=O)C(=O)c1c(-c2ccccc2)nc2ccccn12 | 0% | 17% | -7% | -5% | 12% | -1%
Cc1ccc(Cl)c(OCC(=O)Nc2cccnc2)c1 | · | · | 15µM* | ? | 8% | ?
Cc1ccc(NC(=O)Nc2ccc(F)cc2)cc1Cl | -2% | ? | 2.7µM* | 12% | ? | ?
CCn1cnc2cc(NCc3nc4ccccc4n3C)ccc21 | ? | 7.1µM* | 3µM* | 1.6µM* | 0.5µM* | 0.79µM*
CSc1ccc(C2c3[nH]c4ccccc4c3CCN2C(=O)c2ccnn2C)cc1 (configuration not stated) | -2% | · | 11µM* | 16% | 3.5µM* | 11%
COc1cccc(N=Nc2c(N)[nH][nH]c2=O)c1 | -13% | 10µM* | 15µM* | ? | 28% | 25%
O=C(Nc1ccc2c(c1)OCO2)Nc1ccccc1F | · | · | 2.4µM* | 0.92µM* | 0.5µM* | 0.45µM*
CC1CCN(CCc2nc3cc(NC(=O)Nc4ccccc4)ccc3n2C)CC1 | -4% | 23% | 17µM* | ? | ? | ?
CC(Sc1ccccn1)C(=O)Nc1ccc2c(c1)OCO2 (configuration not stated) | · | · | ? | 11% | 13% | 9%
C/C(=N\NS(=O)(=O)c1ccccc1)c1cccc(NC(=O)c2cccc(Cl)c2)c1 | 3% | -1% | 24µM* | -3% | -3% | 2%
COc1ccc(CNC(=O)c2cnc3sc(N4CCC(C)CC4)nn3c2=O)c(OC)c1 | · | · | 2% | · | · | ·
CCOC(=O)C1(Cc2ccccc2Cl)CCN(C(=O)CN2CCOC2=O)CC1 | 0% | · | 11µM* | ? | 3.5µM* | ?
O=C(O)c1cc(=O)[nH]c(=S)[nH]1 | -3%[7.66 µM] | -6%[9.22 µM] | · | · | · | ·
COc1ccc(-c2ccnc(-c3ccc(O)cc3)n2)cc1 | 3% | 21% | ? | ? | -5% | -33%
COc1ccc(-c2csc(NC(=O)Cc3ccccc3F)n2)c(OC)c1 | · | · | ? | 1% | 11% | 5%
COc1cccc(NC(=O)Nc2ccc(C(C)(C)C)cc2)c1 | -2% | 11µM* | 3µM* | -9% | ? | ?
Cc1nc2cc(NC(=O)Nc3cccc4ccccc34)ccc2n1C | -23% | 4µM* | 0.95µM* | ? | 0.89µM* | 3.2µM*
COc1cc(/C=N/NC(=O)c2nc3ccccn3c2C)cc(OC)c1O | -2% | 19% | -4% | -3% | -4% | -4%
CCOCCc1nn2c(=O)cc(COC(=O)c3ccc(NC(=O)c4ccc(F)cc4)cc3)nc2s1 | · | · | 0% | · | · | ·
CC(C)Oc1ccc(C(=O)Nc2nnc3n2CCS3)cc1 | · | · | 11µM* | · | · | ·
O=C(N/N=C/C1CC=CCC1)c1ccc(Cl)cc1O (configuration not stated) | 2% | 26% | 19µM* | 2% | 3% | 2%
Cc1ccccc1C(=O)O/N=C(\N)c1ccccc1 | · | · | 0.17µM* | 1.6µM* | 0.79µM* | 3.5µM*
COc1ccc(C)c2sc(NC(=O)c3ccc(S(=O)(=O)N(C)C)cc3)nc12 | · | · | -4% | · | · | ·
